# Compound activity from PubChem.
# HCMV antiviral: inhibitors of human cytomegalovirus; activity change, negative = inhibition, % at 57.5 µM; HFF cells, HCMV-luciferase reporter, 72 h; hits give low values; actives 4.5% (n = 410,000); AID 1259415; in the data active means activity change below about -60%; inconclusive means no clear call, values can overlap the other calls; inactive means above about -39%
#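 Cell-based, HFFs, 1000 cells/well, 16 h 37C; cpds in DMSO + HCMV-luc, MOI 1 PFU/cell; 72 h 37C; OneGlo luminescence after 5 min RT; norm. to buffer vs Salinomycin 10uM.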
# Pf growth 96h: inhibits malaria parasite growth, 96 h; P. falciparum luciferase reporter growth, 96 h; actives 6.9% (n = 320,000); AID 504834; Potency, µM (highest dose often 28.7 µM), usual class: inhibitors
#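 Plates of compound plus infected erythrocytes (2% hematocrit, 0.05% parasitemia final) incubate 96 hours, 37 C, 5% CO2. Detection reagent added; reduced luminescence from the parasites' luciferase reporter flags inhibition.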
# SARS PLP yeast: inhibitors of SARS-CoV papain-like protease in yeast; S. cerevisiae expressing SARS-CoV PLpro, growth rescue; Potency, µM (highest dose often 32.9 µM), actives largely listed as activators; actives 0.19% (n = 330,000); AID 485353; calls by dose curve; further: nearly all actives have a fitted effect of over 55% in size
# Sm TGR inh: inhibitors of Schistosoma mansoni thioredoxin glutathione reductase; actives 3% (n = 360,000); purified TGR, DTNB reduction, TNB absorbance 405 nm; AID 485364; Potency, µM (doses to about 114 µM), most hits filed as inhibitors; further: nearly all actives have a fitted effect of over 60% in size
#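 First, TGR (20 nM dispensed) and NADPH were mixed with compound. Second, a 15 min room-temperature incubation followed. Third, further NADPH and then DTNB were added to start the reaction. Finally, TNB absorbance was monitored kinetically.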
# HCV inhibitor: HCV inhibition. Huh7.5.1 HCVcc-Cre infection, luciferase reporter, 44 h. Potency, µM (series often up to 41.8 µM), usual class: inhibitors. actives 3.4% (n = 340,000). AID 651820
#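 Compounds are dispensed onto cells plated 4 h earlier at 1,000 per well, with HCVcc-Cre virus (about 0.5 moi) added next. Following 44 h of culture, luminescent signal is measured for 15 sec after 15 min with substrate at room temperature.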
# Pf growth 48h: P. falciparum growth inhibition at 48 hours (one generation); P. falciparum luciferase growth in erythrocytes, 48 h; Potency, µM (series often up to 28.7 µM), most hits filed as inhibitors; actives 5.9% (n = 310,000)
#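 First compound was added to culture medium, then infected red cells at 0.1% parasitemia and 2% hematocrit (final). After incubation at 37 C under 5% CO2, luciferase detection reagent was dispensed and light output recorded.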
# Hits are given with their value; . = inactive; ? = inconclusive; / = no result given. Most compounds without a hit are left out; they make up all but 15% or so of the library. Unless noted, the call rests on the fitted dose curve; in most records, active means well fitted curve in the direction sought with a large enough effect; inconclusive means small, poorly fitted or top-dose-only effect, or another doubt; inactive means no such curve, though single readings can be large; an effect the other way counts as inactive or inconclusive.
SMILES,HCMV antiviral,Pf growth 96h,SARS PLP yeast,Sm TGR inh,HCV inhibitor,Pf growth 48h
CCOc1ccc(NC(=O)CNc2cccc(S(=O)(=O)N3CCCCCC3)c2)cc1OCC,.,/,.,/,11.2µM,/
CC(C)(C)c1ccc(-c2nnc(SCC(=O)NC3CC3)o2)cc1,.,1.31µM,.,.,.,2.08µM
CCc1ccc(S(=O)(=O)c2nnn3c2nc(Nc2ccc(F)cc2)c2cc(Cl)ccc23)cc1,.,/,/,.,/,/
COc1ccc(N2C(=O)CC(N3CCCCC3)C2=O)cc1 (stereo not given),.,.,.,32µM,.,.
CC(OC(=O)Cc1ccsc1)C(=O)Nc1ccc(Cl)cn1 (stereo not given),.,.,.,.,22µM,.
O=C(O)C1CC(=O)N(c2ccc(OCc3ccccc3)cc2)C1 (stereo not given),.,/,.,.,.,.
O=C(CSC1=NNC(c2ccccn2)S1)Nc1cccc(Cl)c1 (stereo not given),-77.9,?,?,.,.,?
C/C(=N\NC(=O)C1COc2ccccc2O1)c1ccc(C)o1 (stereo not given),.,.,.,.,.,/
O=C(C[n+]1cc(Br)cc2ccccc21)c1ccc(Cl)cc1,.,13µM,.,.,.,?
NC(=O)C1CCCNC1 (stereo not given),.,.,.,28µM,.,.
COc1ccc(NC(=O)CN(C)C(=O)c2ccc(N3CCCCC3)c([N+](=O)[O-])c2)cc1,.,.,.,.,?,.
COc1ccc(NC(=O)CC2CCCCC2)cc1OC,.,2.62µM,.,.,.,3.29µM
CCCc1nn2c(=O)cc(CSCC(=O)Nc3nnc(C(C)C)s3)nc2s1,?,12µM,.,.,.,.
COC(=O)C(NC(=O)c1ccccc1C)(Nc1ncc(S(=O)(=O)c2ccc([N+](=O)[O-])cc2)s1)C(F)(F)F (stereo not given),.,4.1µM,.,.,.,12µM
CC1=C(C)SC(=C(C#N)c2nnc(N3CCOCC3)n2-c2ccccc2)S1,.,9.28µM,.,.,.,?
CCOc1ccc(CCNC(=O)c2ccc3c(=O)[nH]c4c(C(=O)NC(C)C)sc(=S)n4c3c2)cc1,.,3.3µM,.,.,.,?
CC1CCCCc2cc(O)ccc2OC(=O)CC1 (stereo not given),.,/,/,/,/,/
COc1cc(N/C(N)=N/c2nc(C)cc(C)n2)c(OC)cc1Cl,.,.,.,.,?,?
Cc1onc(-c2c(Cl)cccc2Cl)c1C(=O)n1nnc2ccccc21,/,.,.,?,/,/
Cn1c(NCCc2ccncc2)nc2cc(-c3ccsc3)sc2c1=O,.,/,/,/,/,/
O=C(OCC(=O)N1CCN(C(=O)c2ccco2)CC1)c1ccccc1NCCO,.,?,.,.,.,.
CN(Cc1cccc(Cl)c1Cl)c1ccc(S(=O)(=O)N2CCCCC2)cc1[N+](=O)[O-],?,?,.,.,11µM,.
CCc1nc2ccccc2n1CCC(C)C,.,.,.,.,?,.
Cc1ccc(C(=O)Nc2nnc(S(=O)(=O)N3CCc4ccccc43)s2)cc1,.,/,/,.,/,/
Cc1cc(Cl)c2oc(C(=O)N3CCN(c4cccc(C)n4)CC3)c(C)c2c1,.,3.7µM,.,.,.,.
SMILES,HCMV antiviral,Pf growth 96h,SARS PLP yeast,Sm TGR inh,HCV inhibitor,Pf growth 48h
O=C(Nc1nc2n(n1)C(c1ccc(F)cc1)C=C(c1ccccc1)N2)c1cccc([N+](=O)[O-])c1 (stereo not given),.,/,/,.,/,/
CN(CC(=O)Nc1ccc(F)cc1)C(=O)c1cn(-c2ccccc2)nc1-c1cccs1,.,?,.,.,?,?
O=C(NCC(F)(F)F)c1ccc(S(=O)(=O)N2CCN(C(=O)C3CCCO3)CC2)cc1 (stereo not given),.,?,.,.,.,.
COc1ccccc1N1CCN(c2ncnc3c2nc2n3CCCC2)CC1,.,/,/,.,/,/
CCCCOc1ccc(/C=N/NC(=O)c2nnn(-c3nonc3N)c2C)cc1,?,.,.,.,?,.
COc1ccccc1N1CCN(C(=O)c2cc(-c3ccc(C)c(F)c3)on2)CC1,.,/,/,.,/,/
CCN(CC)CCCCCCCCOC(=O)c1cc(OC)c(OC)c(OC)c1,.,10µM,/,.,0.56µM,9.3µM
COc1ccc(CCn2c(C)cc3c(c2=O)C(c2ccc4c(c2)OCO4)C(C#N)=C(N)O3)cc1OC (stereo not given),.,/,.,.,?,8.3µM
